From PubChem BioAssay (Tox21)
Results filed as inconclusive are left out. Some structures have more than one record in an assay (separate samples or runs), and their calls can disagree. The source made the active and inactive calls. Unless noted, the call rests on the fitted dose curve; in most records, active means well fitted curve in the direction sought with a large enough effect in the repeat runs; inconclusive means weak or mixed curves; inactive means no such curve, though single readings can be large; an effect the other way counts as inactive or inconclusive.

What was measured:
[1] = qHTS assay to identify small molecule agonists of the vitamin D receptor (VDR) signaling pathway - cell viability counter screen (AID 743224); further: nearly all actives have a fitted effect of over 50% in size; further: potency means the concentration at half of the fitted maximal effect
How it was run: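 VDR-bla cell line, quantitative HTS format; 16 h compound incubation (37C, 5% CO2); ATP-based CellTiter-Glo luminescence measured in the reporter assay wells.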

[2] = qHTS assay to identify small molecule antagonists of the vitamin D receptor (VDR) signaling pathway - cell viability counter screen (AID 743225); further: nearly all actives have a fitted effect of over 50% in size; further: potency means the concentration at half of the fitted maximal effect
How it was run: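 Viability counter screen run in the same wells as the beta-lactamase reporter assay: HEK 293T VDR-UAS-bla cells, 16 h compound exposure at 37C with 3 nM (final) 1-alpha,25-dihydroxyvitamin D3. CellTiter-Glo luminescence, 30 min, room temperature.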

[3] = qHTS assay to identify small molecule agonists of the NFkB signaling pathway (AID 1159509; active means well fitted curve in the direction sought with a large enough effect in the signal ratio in the repeat runs, not every such curve was filed as active; the % refers to the signal ratio; further: series mostly up to about 61 µM)
How it was run: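 NFkB-bla ME-180 cells with a beta-lactamase reporter under an NF-kB response element were plated overnight, treated with compounds in DMSO for 5 hr at 37 C, then loaded with FRET substrate for 1.5 hr at room temperature.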

[4] = qHTS assay to identify small molecule agonists of the NFkB signaling pathway - cell viability counter screen (AID 1159515; calls by dose curve; further: series mostly up to about 61 µM; nearly all actives have a fitted effect of over 55% in size)
How it was run: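 Viability in NFkB-bla ME-180 cells was measured by CellTiter-Glo luminescence, 30 min room temperature, in wells already treated 5 hr with compounds and read for reporter FRET.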

[5] = qHTS assay to identify small molecule agonists of the endoplasmic reticulum stress response signaling pathway (AID 1159516; active means well fitted activation curve with a large enough effect in the signal ratio in the repeat runs, not every such curve was filed as active; the % refers to the signal ratio)
How it was run: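 ER stress element reporter (bla) in HeLa. 1,500 cells/well, overnight attachment; 5 hr compound; 2 hr RT substrate; dual-emission fluorescence.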

[6] = qHTS assay to identify small molecule agonists of the endoplasmic reticulum stress response signaling pathway - cell viability counter screen (AID 1159517; calls by dose curve; further: nearly all actives have a fitted effect of over 50% in size; further: potency means the concentration at half of the fitted maximal effect)
How it was run: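 Counter-screen wells were identical to the reporter wells. Cells were plated at 1,500 per well and dosed for 5 hr, then read for luminescence 30 min after CellTiter-Glo addition.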

[7] = biological target: Nuclear receptor ROR-gamma (Homo sapiens) (UniProt P51449); test: qHTS assay to identify small molecule antagonists of the retinoid-related orphan receptor gamma (ROR-gamma) signaling pathway (AID 1159521; further: nearly all actives have a fitted effect of over 50% in size; further: potency means the concentration at half of the fitted maximal effect)
How it was run: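 Luminescence readout (ONE-Glo, 30 min RT) after 16 h doxycycline induction; loss of signal scored as antagonism. CHO cells with TET-inducible RORγ and RORE-LUC reporter; compounds added 2 h before 1 uM final doxycycline.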

[8] = qHTS assay to identify small molecule antagonists of the retinoid-related orphan receptor gamma (ROR-gamma) signaling pathway - cell viability counter screen (AID 1159520); further: nearly all actives have a fitted effect of over 50% in size; further: potency means the concentration at half of the fitted maximal effect
How it was run: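 Tet-on ROR gamma CHO cells were given compounds for 2 hr, then doxycycline hyclate at 1 uM final, and incubated 16 hr at 37 C. Viability was measured as ATP content by CellTiter-Glo luminescence.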

[9] = qHTS assay to identify small molecule agonists of the AP-1 signaling pathway - cell viability counter screen (AID 1159525; calls by dose curve; further: nearly all actives have a fitted effect of over 55% in size; further: potency means the concentration at half of the fitted maximal effect)
How it was run: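 AP-1-bla ME-180 cells in Opti-MEM with 0.5% dialyzed FBS, compound exposure 5 h at 37 C in 15-point titration. Viability read in the same wells as ATP content by CellTiter-Glo luminescence, normalised to tetra-n-octylammonium bromide and DMSO controls.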

[10] = qHTS assay to identify small molecule agonists of the AP-1 signaling pathway (AID 1159526; calls by dose curve)

Measured: Potency

CCCCC(O)(Cn1cncn1)c1ccc(Cl)cc1Cl (stereo not drawn)
active: [1] 48.9 µM | [2] 54.9 µM | [7] 54.4 µM
inactive: [3] | [4] | [5] | [6]

Cc1cc(=O)[nH]o1
not listed: [6]
inactive: all other assays above

CCBr
not listed: [6]
inactive: all other assays above

C[C@H]1CNCCc2ccc(Cl)cc21
not listed: [6] | [10]
inactive: all other assays above

N#Cc1ccc(Cl)cc1
not listed: [7] | [8]
inactive: all other assays above

Cc1ccc(N)cc1C
not listed: [6] | [9]
inactive: all other assays above

Cl/C=C\Cl
not listed: [6]
inactive: all other assays above

O=C(Nc1ccccc1)Nc1ccnc(Cl)c1
inactive: [3] | [4] | [5] | [6] | [9]

Nc1nc(=S)[nH][nH]1
not listed: [6]
inactive: all other assays above

C/C=C/C=O
not listed: [6]
inactive: all other assays above

Brc1ccc(Oc2ccccc2)cc1
55.8 µM (active) and inactive: [7]
not listed: [6]
inactive: all other assays above

CCOC(=O)COc1cc(-c2nn(C)c(OC(F)F)c2Cl)c(F)cc1Cl
not listed: [5]
inactive: all other assays above

CC(C)N(C(=O)COc1nnc(C(F)(F)F)s1)c1ccc(F)cc1
not listed: [1] | [6] | [7]
inactive: all other assays above

COC(=O)C(Cl)C(=O)OC
not listed: [5]
inactive: all other assays above

CCCCN=C=O
not listed: [6] | [7] | [9]
inactive: all other assays above

O=C(O)C(F)(F)C(F)(F)C(F)(F)C(F)(F)C(F)(F)C(F)(F)C(F)(F)C(F)(F)C(F)(F)F
inactive: [2] | [3] | [4] | [5] | [8] | [9]

NCCCNCCCN
active: [2] 49.7 µM
not listed: [1] | [6] | [7]
inactive: all other assays above

COP(=S)(Oc1cc(Cl)c(Br)cc1Cl)c1ccccc1 (stereo not drawn)
active: [1] 38.9 µM
inactive: [2] | [3] | [4] | [5] | [9]

CNC(C)Cc1ccccc1OC (stereo not drawn)
not listed: [5]
inactive: all other assays above

CCCCCCCCCCOC(=O)c1ccccc1C(=O)OCCCCCCCCCC
not listed: [2] | [6] | [7]
inactive: all other assays above

C=CCCl
not listed: [6] | [7]
inactive: all other assays above

Brc1ccccc1
not listed: [6] | [7]
inactive: all other assays above

Clc1cc(C(Cl)(Cl)Cl)cnc1Cl
active: [6] 11 µM
not listed: [5]
inactive: all other assays above

O=[N+]([O-])c1ccc(F)c([N+](=O)[O-])c1
active: [6] 17.5 µM | [8] 38.9 µM | [7] 49 µM
not listed: [5]
inactive: all other assays above

CCCN(CC1CC1)c1c([N+](=O)[O-])cc(C(F)(F)F)cc1[N+](=O)[O-]
not listed: [5]
inactive: all other assays above

CCN(C)N=O
inactive: [1] | [3] | [4] | [5] | [8] | [9]

CC(C)N(CCC(C(N)=O)(c1ccccc1)c1ccccn1)C(C)C (stereo not drawn)
not listed: [5]
inactive: all other assays above

O=C(NC(=O)c1c(F)cccc1F)Nc1ccc(OC(F)(F)C(F)OC(F)(F)F)c(Cl)c1 (stereo not drawn)
not listed: [6] | [9]
inactive: all other assays above

CC(=O)c1cc2c(cc1C)C(C)(C)C(C)CC2(C)C (stereo not drawn)
inactive: [2] | [3] | [4] | [5] | [8]
active: [1] 49 µM | [9] 49 µM

C=CC(C)=O
not listed: [6] | [7]
inactive: all other assays above
